Data reported in the supplement of paper PMC10849652.
Of roughly 7,900 targets only a part is listed; those with a hit were picked by preference. About 0.6% of all pairs of compound and target were hits. Unmarked numbers belong to inactive results.

Experiments:
Test in all cases: log2 fold change, soluble protein after heating vs DMSO (PISA); higher = thermal stabilisation; K562 cells, 10 uM, 30 min; active = over 0.2 and 3.5 SD of the protein, either way, in both replicates (recomputed)
[1] = compound: Cc1ccc(NC(=O)c2ccc(CN3CC[C@H](N(C)C)C3)c(C(F)(F)F)c2)cc1Nc1nccc(-c2cncnc2)n1 [bafetinib]
In short: (§1)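 Aliquots of K562 cells (2×10^6 cells/mL) treated with 10 μM compound for 30 min were heated for 3 min over 48°C-58°C. After pooling and extraction in PBS with 0.5% NP-40 at 4°C, soluble protein from a 21,000xg, 90 min spin was quantified by TMTpro 16plex LC-MS/MS with channel sums equalised. Thermal stability is expressed against control samples, from duplicates, as a log2 fold change.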

[2] = compound: Cc1cccc(CC(=O)N2CCc3c2ccc(-c2cn(C)c4ncnc(N)c24)c3F)n1
In short: as §1

[3] = compound: Cc1cn(-c2cc(NC(=O)c3ccc(C)c(Nc4nccc(-c5cccnc5)n4)c3)cc(C(F)(F)F)c2)cn1 [nilotinib]
In short: as §1

[4] = compound: Cc1nc(Nc2n[nH]c3c2CN(C(=O)N[C@H](CN(C)C)c2ccccc2)C3(C)C)c2sccc2n1
In short: as §1

[5] = compound: Cc1nc(Nc2ncc(C(=O)Nc3c(C)cccc3Cl)s2)cc(N2CCN(CCO)CC2)n1 [dasatinib]
In short: as §1

[6] = compound: Cc1ncc(-c2ccnc(Nc3ccc(S(C)(=O)=O)cc3)n2)n1C(C)C
In short: as §1

[7] = compound: Cn1cc(-c2ccc3c(c2)CCN3C(=O)Cc2cccc(C(F)(F)F)c2)c2c(N)ncnc21
In short: as §1

[8] = compound: Cn1cc(-c2ccc3nnc(C(F)(F)c4ccc5ncccc5c4)n3n2)cn1
In short: as §1

[9] = compound: Cn1cncc1[C@@](N)(c1ccc(Cl)cc1)c1ccc2c(c1)c(-c1cccc(Cl)c1)cc(=O)n2C [tipifarnib]
In short: as §1

[10] = compound: FC(F)(F)c1ccc(/C=C/c2nc(COc3ccc(CCCCn4ccnn4)cc3)co2)cc1 [mubritinib]
In short: as §1

[11] = compound: NC(=O)Nc1cc(-c2cccc(F)c2)sc1C(=O)N[C@H]1CCCNC1
In short: as §1

[12] = compound: NC(=O)c1cnc(N[C@@H]2CCCC[C@@H]2N)nc1Nc1cccc(-n2nccn2)c1
In short: as §1

[13] = compound: NC1(c2ccc(-c3nc4ccn5c(=O)[nH]nc5c4cc3-c3ccccc3)cc2)CCC1
In short: as §1

[14] = compound: NCC(=O)Nc1ccc(-n2nc(C(F)(F)F)cc2-c2ccc3c(ccc4ccccc43)c2)cc1
In short: as §1

[15] = compound: Nc1ccccc1NC(=O)c1ccc(CNC(=O)OCc2cccnc2)cc1 [entinostat]
In short: as §1

[16] = compound: O=C(CCCCCCC(=O)Nc1ccccc1)NO [vorinostat]
In short: as §1

[17] = compound: O=C(CCCCCCNC(=O)c1cnc(N(c2ccccc2)c2ccccc2Cl)nc1)NO [citarinostat]
In short: as §1

[18] = compound: O=C(O)c1ccc2c(c1)nc(Nc1cccc(Cl)c1)c1ccncc12 [silmitasertib]
In short: as §1

[19] = compound: O=C1NC(=O)C(c2cnc3ccccn23)=C1c1cn2c3c(cc(F)cc13)CN(C(=O)N1CCCCC1)CC2
In short: as §1

[20] = compound: c1cc(OCCN2CCCCC2)cc(-c2n[nH]c3ccc(-c4nnc[nH]4)cc23)c1
In short: as §1

Chain of MTHFD1, A0A384N5Y3 (A0A384N5Y3 whole entry, looked up): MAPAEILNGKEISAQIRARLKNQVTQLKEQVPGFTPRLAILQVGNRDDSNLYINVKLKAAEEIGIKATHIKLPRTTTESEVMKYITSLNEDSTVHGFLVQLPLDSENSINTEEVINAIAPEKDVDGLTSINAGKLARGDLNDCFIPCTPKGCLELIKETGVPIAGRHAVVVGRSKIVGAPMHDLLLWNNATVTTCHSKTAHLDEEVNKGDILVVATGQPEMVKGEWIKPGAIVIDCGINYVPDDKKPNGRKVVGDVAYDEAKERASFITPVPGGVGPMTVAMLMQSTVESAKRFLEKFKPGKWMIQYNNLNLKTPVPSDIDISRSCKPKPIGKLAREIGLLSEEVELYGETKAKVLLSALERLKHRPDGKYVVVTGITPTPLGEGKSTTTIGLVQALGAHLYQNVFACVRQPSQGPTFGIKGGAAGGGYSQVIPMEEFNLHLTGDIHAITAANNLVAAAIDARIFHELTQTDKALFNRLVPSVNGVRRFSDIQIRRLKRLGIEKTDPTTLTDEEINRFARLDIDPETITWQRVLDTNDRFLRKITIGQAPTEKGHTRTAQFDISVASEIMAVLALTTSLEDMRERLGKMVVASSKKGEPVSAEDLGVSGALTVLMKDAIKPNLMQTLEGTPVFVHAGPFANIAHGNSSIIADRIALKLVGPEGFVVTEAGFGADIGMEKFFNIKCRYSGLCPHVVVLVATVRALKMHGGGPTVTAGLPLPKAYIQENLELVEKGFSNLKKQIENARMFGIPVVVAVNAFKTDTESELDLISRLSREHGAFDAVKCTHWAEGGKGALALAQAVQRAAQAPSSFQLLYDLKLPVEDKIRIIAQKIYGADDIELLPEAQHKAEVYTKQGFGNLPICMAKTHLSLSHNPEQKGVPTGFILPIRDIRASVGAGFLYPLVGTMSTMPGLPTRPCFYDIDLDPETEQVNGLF
Chain of UniProt O14950 (O14950 whole entry, looked up): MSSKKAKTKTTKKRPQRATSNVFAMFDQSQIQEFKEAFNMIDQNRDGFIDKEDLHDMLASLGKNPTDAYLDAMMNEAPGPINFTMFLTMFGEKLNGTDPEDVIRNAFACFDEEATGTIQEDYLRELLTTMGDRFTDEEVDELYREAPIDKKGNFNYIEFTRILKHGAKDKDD
Chain of UniProt P35749 (P35749 whole entry, looked up): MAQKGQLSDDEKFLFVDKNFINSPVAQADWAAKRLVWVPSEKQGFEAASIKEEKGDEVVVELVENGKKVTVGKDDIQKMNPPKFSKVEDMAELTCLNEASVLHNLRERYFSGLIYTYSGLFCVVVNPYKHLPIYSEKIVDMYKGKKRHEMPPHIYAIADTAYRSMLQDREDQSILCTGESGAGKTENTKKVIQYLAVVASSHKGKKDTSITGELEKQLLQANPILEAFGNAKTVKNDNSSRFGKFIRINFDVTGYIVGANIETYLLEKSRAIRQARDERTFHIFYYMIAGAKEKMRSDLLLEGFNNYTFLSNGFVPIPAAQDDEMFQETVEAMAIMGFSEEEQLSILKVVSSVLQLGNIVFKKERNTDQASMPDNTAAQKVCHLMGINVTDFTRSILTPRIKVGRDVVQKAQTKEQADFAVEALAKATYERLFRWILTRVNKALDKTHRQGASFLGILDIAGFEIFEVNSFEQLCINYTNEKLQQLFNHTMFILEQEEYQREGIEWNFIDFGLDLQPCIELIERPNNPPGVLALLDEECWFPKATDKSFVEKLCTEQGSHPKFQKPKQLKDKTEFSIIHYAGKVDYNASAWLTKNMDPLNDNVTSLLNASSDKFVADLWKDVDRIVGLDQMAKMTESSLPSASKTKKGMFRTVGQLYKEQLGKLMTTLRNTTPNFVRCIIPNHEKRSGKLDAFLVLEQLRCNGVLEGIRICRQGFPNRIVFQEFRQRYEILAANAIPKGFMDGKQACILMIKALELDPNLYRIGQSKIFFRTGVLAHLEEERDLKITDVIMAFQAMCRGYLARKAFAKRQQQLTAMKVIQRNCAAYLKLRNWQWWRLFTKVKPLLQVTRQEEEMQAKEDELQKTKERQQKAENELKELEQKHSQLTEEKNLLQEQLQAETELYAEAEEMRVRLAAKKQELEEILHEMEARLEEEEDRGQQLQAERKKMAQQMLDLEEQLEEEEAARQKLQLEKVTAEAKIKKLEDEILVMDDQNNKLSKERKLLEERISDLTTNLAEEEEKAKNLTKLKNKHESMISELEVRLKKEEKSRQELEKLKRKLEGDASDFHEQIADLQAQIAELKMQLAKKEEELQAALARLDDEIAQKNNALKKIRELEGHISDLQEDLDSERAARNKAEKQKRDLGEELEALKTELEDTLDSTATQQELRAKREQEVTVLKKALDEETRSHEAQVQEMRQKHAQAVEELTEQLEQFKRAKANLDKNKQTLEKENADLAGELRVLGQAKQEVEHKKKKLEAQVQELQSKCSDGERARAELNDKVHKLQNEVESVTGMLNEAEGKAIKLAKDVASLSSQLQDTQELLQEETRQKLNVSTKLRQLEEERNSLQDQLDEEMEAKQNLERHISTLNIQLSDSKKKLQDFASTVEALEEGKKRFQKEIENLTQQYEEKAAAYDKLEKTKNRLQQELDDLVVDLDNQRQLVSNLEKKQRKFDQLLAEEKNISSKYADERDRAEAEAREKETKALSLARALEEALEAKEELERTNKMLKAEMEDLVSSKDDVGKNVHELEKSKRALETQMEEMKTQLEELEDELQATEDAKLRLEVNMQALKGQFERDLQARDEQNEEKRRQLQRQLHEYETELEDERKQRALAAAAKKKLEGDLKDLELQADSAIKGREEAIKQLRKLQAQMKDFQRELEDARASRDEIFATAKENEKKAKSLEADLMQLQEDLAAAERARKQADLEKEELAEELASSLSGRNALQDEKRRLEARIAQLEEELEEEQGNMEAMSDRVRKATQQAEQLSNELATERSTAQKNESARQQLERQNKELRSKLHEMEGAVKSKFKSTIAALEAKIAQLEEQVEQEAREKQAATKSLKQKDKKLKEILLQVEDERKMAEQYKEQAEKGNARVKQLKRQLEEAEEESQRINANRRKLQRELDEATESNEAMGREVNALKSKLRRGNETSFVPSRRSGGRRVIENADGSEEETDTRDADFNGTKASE
Chain of UniProt Q15738 (Q15738 whole entry, looked up): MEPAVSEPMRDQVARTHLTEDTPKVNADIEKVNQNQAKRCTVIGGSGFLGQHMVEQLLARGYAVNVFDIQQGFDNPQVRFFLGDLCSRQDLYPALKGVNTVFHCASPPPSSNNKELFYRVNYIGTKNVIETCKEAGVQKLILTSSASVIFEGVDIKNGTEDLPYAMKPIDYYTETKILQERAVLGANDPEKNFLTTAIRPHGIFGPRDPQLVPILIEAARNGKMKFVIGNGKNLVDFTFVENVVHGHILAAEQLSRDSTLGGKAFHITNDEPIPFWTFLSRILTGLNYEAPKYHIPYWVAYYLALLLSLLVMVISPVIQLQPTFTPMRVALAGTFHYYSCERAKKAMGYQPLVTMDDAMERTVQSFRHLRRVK
Chain of UniProt Q8N6M0 (Q8N6M0 whole entry, looked up): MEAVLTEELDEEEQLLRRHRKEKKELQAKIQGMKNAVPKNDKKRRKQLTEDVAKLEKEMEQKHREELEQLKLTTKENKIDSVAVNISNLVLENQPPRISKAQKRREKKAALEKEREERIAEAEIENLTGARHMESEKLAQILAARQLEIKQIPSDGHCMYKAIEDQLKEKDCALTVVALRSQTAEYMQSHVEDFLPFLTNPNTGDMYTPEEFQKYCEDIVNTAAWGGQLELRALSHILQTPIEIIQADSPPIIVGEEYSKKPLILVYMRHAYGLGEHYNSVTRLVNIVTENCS
Chain of UniProt O60551 (O60551 whole entry, looked up): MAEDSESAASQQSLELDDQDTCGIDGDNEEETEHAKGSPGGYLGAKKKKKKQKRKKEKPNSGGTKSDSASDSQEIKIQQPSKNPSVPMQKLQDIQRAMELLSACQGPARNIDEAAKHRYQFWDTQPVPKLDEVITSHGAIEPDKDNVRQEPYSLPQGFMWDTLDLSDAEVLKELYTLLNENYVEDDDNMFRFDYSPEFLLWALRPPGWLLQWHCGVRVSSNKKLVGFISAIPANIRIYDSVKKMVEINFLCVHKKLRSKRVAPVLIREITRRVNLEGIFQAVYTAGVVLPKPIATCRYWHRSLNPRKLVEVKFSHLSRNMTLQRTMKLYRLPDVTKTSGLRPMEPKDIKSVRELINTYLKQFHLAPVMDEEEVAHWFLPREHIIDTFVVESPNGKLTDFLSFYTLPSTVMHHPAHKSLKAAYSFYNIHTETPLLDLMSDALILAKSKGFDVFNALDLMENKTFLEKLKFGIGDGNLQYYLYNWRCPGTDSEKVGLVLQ

Row | Target | log2 fold change [1] | log2 fold change [2] | log2 fold change [3] | log2 fold change [4] | log2 fold change [5] | log2 fold change [6] | log2 fold change [7] | log2 fold change [8] | log2 fold change [9] | log2 fold change [10] | log2 fold change [11] | log2 fold change [12] | log2 fold change [13] | log2 fold change [14] | log2 fold change [15] | log2 fold change [16] | log2 fold change [17] | log2 fold change [18] | log2 fold change [19] | log2 fold change [20]
1 | MYL12B (UniProt O14950) | -0.049 | 0.042 | 0.031 | 0.001 | 0.001 | -0.002 | 0.117 | -0.046 | -0.038 | 0.064 | 0.09 | 0.084 | -0.013 | 0.055 | 0.029 | -0.004 | 0.045 | -0.037 | -0.042 | 0.026
2 | NSDHL (UniProt Q15738) | 0.006 | 0.014 | 0.033 | -0.021 | 0.054 | 0.001 | 0.11 | 0.133 | 0.029 | 0.164 | -0.14 | -0.061 | 0.11 | -0.033 | -0.018 | -0.04 | 0.023 | -0.023 | -0.027 | 0.02
3 | OXA1L (UniProt Q15070) | -0.152 | -0.032 | 0.013 | -0.019 | -0.01 | -0.029 | 0.013 | 0.038 | 0.004 | 0.003 | 0.019 | -0.021 | -0.04 | -0.025 | -0.021 | 0.005 | 0.017 | 0.02 | -0.038 | 0.113
4 | MTHFD1, A0A384N5Y3 | 0.099 | -0.055 | 0.239 | -0.099 | -0.153 | -0.031 | 0.087 | -0.008 | -0.146 | 0.107 | -0.048 | -0.033 | 0.17 | -0.077 | -0.059 | 0.013 | 0.024 | -0.091 | -0.056 | 0.041
5 | NMT2 (UniProt O60551) | 0.021 | 0.047 | 0.018 | 0.083 | -0.088 | -0.031 | -0.003 | 0.03 | -0.015 | 0.041 | 0 | -0.089 | -0.168 | -0.164 | -0.004 | -0.049 | 0.007 | -0.028 | -0.017 | -0.491 (active)
6 | MYH11 isoform 2 (UniProt P35749) | -0.055 | -0.016 | 0.05 | 0.014 | -0.027 | -0.025 | 0.039 | -0.001 | 0.005 | 0.007 | 0.056 | 0.018 | -0.017 | 0.046 | 0.015 | 0.121 | 0.027 | -0.003 | -0.009 | -0.034
7 | OTUD6B (UniProt Q8N6M0) | -0.014 | 0.105 | -0.114 | -0.067 | -0.142 | -0.031 | 0.044 | 0.067 | -0.039 | -0.02 | -0.122 | -0.121 | -0.167 | -0.064 | 0.022 | 0.215 | -0.013 | 0.059 | -0.065 | -0.053
